Results on 31 compounds are retold here after PubChem BioAssay (NCATS).

Inconclusive results are not listed. Entries that show only a call come without a potency. The source made the active and inactive calls. Calls come from the whole dose curve.

The nature of the assay: Validation screen for inhibitors of Lassa infection (AID 463096). The conditions noted are these: Lassa virus infection, cell-based; series mostly up to 46.1 µM.
Regarding `CCN(CC)CCNC(=O)c1cc(Cl)c(N)cc1OC`, the Potency result is “inactive”. With `CC1(C)NC(=O)N(c2ccc([N+](=O)[O-])c(C(F)(F)F)c2)C1=O` the entry was “inactive”; with `Oc1ccc(C2CNCCc3c2cc(O)c(O)c3Cl)cc1` (stereo unspecified), “inactive”. With `CCN(CC)CCOC(=O)C1(C2CCCCC2)CCCCC1`, the Potency result was “inactive”. To `Cc1ccc(S(=O)(=O)NC(=O)NN2CCCCCC2)cc1` belongs “inactive”. To `Clc1ccc(C(c2ccccc2Cl)C(Cl)Cl)cc1` (stereo unspecified) belongs “inactive”. With `Cc1[nH]c(=O)c(C#N)cc1-c1ccncc1` the entry was “inactive”; with `CC(C)C(=O)Nc1ccc([N+](=O)[O-])c(C(F)(F)F)c1`, “inactive”; with `O=C1N=C(O)CN1/N=C/c1ccc(-c2ccc([N+](=O)[O-])cc2)o1`, “inactive”. Turning to `Cc1oncc1C(=O)Nc1ccc(C(F)(F)F)cc1`, the Potency result is “inactive”.

Regarding `COc1cc2nc(N3CCN(C(=O)C4CCCO4)CC3)nc(N)c2cc1OC` (stereo unspecified), the Potency entry was “inactive”. For `CC1=NS(=O)(=O)c2cc(Cl)ccc2N1`, the Potency result is “inactive”.

Regarding `COc1ccc(Cl)cc1C(=O)NCCc1ccc(S(=O)(=O)NC(=O)NC2CCCCC2)cc1`, the Potency entry was “inactive”. To `CN(C)c1nc(N(C)C)nc(N(C)C)n1` belongs “inactive”; to `CCCNC(=O)NS(=O)(=O)c1ccc(Cl)cc1`, “inactive”; to `CC(C)NCC(O)c1ccc(O)c(O)c1` (stereo unspecified), “inactive”.

Consider `CC(=O)Nc1nnc(S(N)(=O)=O)s1`, for which the Potency result was “inactive”. With `CCCN1C[C@H](CSC)C[C@@H]2c3cccc4[nH]cc(c34)C[C@H]21` the entry was “inactive”; with `O=C1CCC(N2C(=O)c3ccccc3C2=O)C(=O)N1` (stereo unspecified), “inactive”. With `O=C1CCc2cc(OCCCCc3nnnn3C3CCCCC3)ccc2N1` the entry was “inactive”; with `CN1CCN(C2=Nc3cc(Cl)ccc3Nc3ccccc32)CC1`, “inactive”; with `COC(=O)Nc1nc2ccc(C(=O)c3cccs3)cc2[nH]1`, “inactive”.

As to `CC(C)(C)NC(=O)[C@H]1CC[C@H]2[C@@H]3CC[C@H]4NC(=O)C=C[C@]4(C)[C@H]3CC[C@]12C`, the Potency entry is “inactive”. To `COc1cc2nc(N3CCN(C(=O)C4COc5ccccc5O4)CC3)nc(N)c2cc1OC` (stereo unspecified) belongs “inactive”. With `COc1cc(Cc2cnc(N)nc2N)cc(OC)c1OC` the entry was “inactive”; with `CC(C)NCC(O)COc1ccc(CCOCC2CC2)cc1` (stereo unspecified), “inactive”. Turning to `CCOC(=O)c1ncn2c1CN(C)C(=O)c1cc(F)ccc1-2`, the Potency result is “inactive”. As to `COC(=O)C1=C(C)NC(C)=C(C(=O)OCCN(C)Cc2ccccc2)C1c1cccc([N+](=O)[O-])c1` (stereo unspecified), the Potency result is “inactive”. For the compound `CN(C)CCOC(C)(c1ccccc1)c1ccccn1` (stereo unspecified), the Potency result was “inactive”.

As for `O=NN(CCCl)C(=O)NCCCl`, the Potency result was “inactive”.

`CC(C(=O)O)c1cccc(C(=O)c2ccccc2)c1` (stereo unspecified): the Potency result was “inactive”.
